Results taken from PubChem BioAssay (NCI).
About 83,000 compounds went through this panel and 20% of them were active in at least one assay; those are over-represented in the sample as a whole.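 The endpoint reported here, percent growth, reads 100 for growth as untreated, 0 for no net growth and -100 for all cells dead.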 A number with no mark means an inactive call. Calls of active or inactive are those of the source. Rule for the calls: active = growth percent below 10; inactive = the rest.

system: MDA-MB-435 melanoma; experiment: NCI-60 one-dose screen, 48 h (100 = growth as untreated, 0 = no growth, -100 = all killed); conditions: 10 µM unless noted

First: Cl.Fc1c[c-]c(-c2ccccn2)c(F)c1.[Pt].c1ccc(P(c2ccccc2)C([PH+](c2ccccc2)c2ccccc2)[PH+](c2ccccc2)c2ccccc2)cc1
Second: N#Cc1c(N)n2c(nc1=Nc1ccc([N+](=O)[O-])cc1)sc1cc(Cl)ccc12
The growth of the first is lower: 12.9% for the first, 97.9% for the second.

COc1cc2nc(Nc3ccc(F)cc3)nc(N)c2cc1OC showed a growth of 96.2%.

system: SW-620 colon; experiment: as above; conditions: 10 µM unless noted

Compared with O=[N+]([O-])c1cccc(/C=C/c2ccccn2)c1, O=C(Nc1ccccc1)c1sc(-c2cccc(C(F)(F)F)c2)cc1O is higher in growth: 47.7% for the first, 76.1% for the second.

Going from COc1ccc(-c2nc3ccccn3c2/C=C/C(=O)c2cc(OC)c(OC)c(OC)c2)cc1 to COc1ccc(-c2nnc(SCC(=O)NC3=NN=C(c4ccccc4)CS3)o2)cc1, the growth rises from 49.7% to 98.3%.

First: COc1ccc(/C(C)=C(\c2ccc(Cl)cc2)c2ccc(OCCN3CCCCC3)cc2)cc1F
Second: COc1cccc(CCC2CCCN(c3cc(C)nc(N)n3)C2)c1 (centres undefined)
The growth of the first is lower: 22.1% for the first, 30.4% for the second.

Compared with CCOc1cccnc1/C=N/NC(N)=S, CCN(CC)S(=O)(=O)c1ccc(O)c(NC(=O)c2[nH]c(C)c(C(C)=O)c2CCc2ccc(Cl)cc2)c1 is higher in growth: 40.8% for the first, 61.5% for the second.

First: CCCCCCCC/C=C/CCCCCCCC1=NCC[N+]1(CCO)CCO
Second: C[C@@H]1C(=O)N(C[C@H](Cc2ccccc2)N(Cc2ccccc2)Cc2ccccc2)[C@]1(Cc1ccccc1)C(=O)OC(C)(C)C
The growth of the first is higher: 71.4% for the first, 63.7% for the second.

N=C(N)c1ccc(-c2ccc(-c3ccc(Cl)cn3)s2)cc1 was tested, and the growth was -28.3% (active).
